Values joined by “and” are separate entries in the source; they are usually repeats but may differ in a detail not shown here. Equal entries are not always repeated. Inconclusive results are not listed. Active and inactive are the calls of the source. The call rests on the fitted dose curve.
Test: qHTS Assay for Lipid Storage Modulators (AID 1519); on activity change, negative = inhibition: on the % scale 0 is the no-effect control and ±100 the full control effect
Conditions: Drosophila S3 cells, BODIPY lipid droplet/cell ratio, laser cytometry; at 57.5 µM (top of the series); cells loaded with oleic acid
Procedure, shortened: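 Cells seeded at 5,000 per well were treated with compounds over a concentration series and loaded with oleic acid (400 uM, as added). Lipid droplet fluorescence (488 nm excitation, 500-530 nm channel) was read by laser-scanning cytometry and normalized to 20 uM Triacsin C.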

| SMILES | activity change, negative = inhibition |
| --- | --- |
| CCCCOc1ccc(C(=O)CCN2CCCCC2)cc1 | -7.63% (inactive) |
| O=C1c2ccccc2C(=O)C1c1ccccc1 | 10.4% (inactive) |
| CCCCCCCCCCCCCCCCOP(=O)([O-])OCC[N+](C)(C)C | 6.36% (inactive) |
| Oc1c(I)cc(Cl)c2cccnc12 | 2.97% (inactive) |
| c1ccc(-c2ccc(C(c3ccccc3)n3ccnc3)cc2)cc1 (configuration not stated) | 13.6% (inactive) |
| CNCCC=C1c2ccccc2CCc2ccccc21 | 7.28% (inactive) |
| CCCCC1=NC2(CCCC2)C(=O)N1Cc1ccc(-c2ccccc2-c2nn[nH]n2)cc1 | -6.83% (inactive) |
| CCN(CCCc1ccccc1)CCCc1ccccc1 | 3.79% (inactive) |
| Cc1c(N(C)CS(=O)(=O)O)c(=O)n(-c2ccccc2)n1C | 9.06% (inactive) |
| CCOC(=O)n1ccn(C)c1=S | 8.2% (inactive) |
| CC[N+](CC)(CCNC(=O)C(=O)NCC[N+](CC)(CC)Cc1ccccc1Cl)Cc1ccccc1Cl | 1.97% (inactive) |
| COc1ccc(OC)c(C(O)CNC(=O)CN)c1 (configuration not stated) | 8.05% (inactive) |
| CC(=O)Nc1c(I)cc(I)c(C(=O)O)c1I | 5.69% (inactive) |
| CN1CCC(=C2c3ccccc3Sc3ccccc32)CC1 | 13.8% (inactive) |
| CN=C(NC#N)NCCSCc1csc(N=C(N)N)n1 | 3.24% (inactive) |
| CC(Cc1cccc(C(F)(F)F)c1)NCCOC(=O)c1ccccc1 (configuration not stated) | -1.3% (inactive) |
| Cc1cc(=O)n(-c2ccccc2)n1C | 0.266% (inactive) |
| OC(CCN1CCCCC1)(c1ccccc1)c1ccccc1 | 3.44% (inactive) |

Same assay, conditions: Drosophila S3 cells, BODIPY lipid droplet/cell ratio, laser cytometry; measured here: cell count channel max response; cells loaded with oleic acid

| SMILES | max response |
| --- | --- |
| Cc1c(C(N)=O)cc([N+](=O)[O-])cc1[N+](=O)[O-] | 12.8% |
| Nc1nc2ncc(CNc3ccc(C(=O)N[C@@H](CCC(=O)O)C(=O)O)cc3)nc2c(=O)[nH]1 | -7.62% and 6.6% |
| CC(C)NC[C@@H](O)COc1cccc2ccccc12 | -4.01% [middle of 4 runs] |
| COc1ccc(CCN2CCC(Nc3nc4ccccc4n3Cc3ccc(F)cc3)CC2)cc1 | -13.7% and 8.29% |
| CN1CCN(CCCN2c3ccccc3Sc3ccc(S(=O)(=O)N(C)C)cc32)CC1 | -3.59% |
| CC(=O)N(O)CCCCCNC(=O)CCC(=O)N(O)CCCCCNC(=O)CCC(=O)N(O)CCCCCN | -10.2% and 15.7% |
| CN1CCN(C(c2ccccc2)c2ccccc2)CC1 | -1.91% and 18% |
| C/C=C(/C(=C/C)c1ccc(O)cc1)c1ccc(O)cc1 | 6.35% |
| C[N+]1(CCCCC[N+]2(C)CCCC2)CCCC1 | -13.3% and 5.22% and -4.18% |
| CCCC(=O)Nc1ccc(OCC(O)CNC(C)C)c(C(C)=O)c1 (configuration not stated) | 16.7% |
| COc1cc(OC)cc(OC)c1 | -0.306% |
| CCCCOc1ccc(C(=O)CCN2CCCCC2)cc1 | 0.252% |
| O=C1c2ccccc2C(=O)C1c1ccccc1 | -13.1% and 15.4% |
| CCCCCCCCCCCCCCCCOP(=O)([O-])OCC[N+](C)(C)C | 14.5% |
| Oc1c(I)cc(Cl)c2cccnc12 | -21.6% and -13.1% |
| c1ccc(-c2ccc(C(c3ccccc3)n3ccnc3)cc2)cc1 (configuration not stated) | 10.1% |

| SMILES | max response |
| --- | --- |
| CNCCC=C1c2ccccc2CCc2ccccc21 | -0.512% and 24.9% |
| CCCCC1=NC2(CCCC2)C(=O)N1Cc1ccc(-c2ccccc2-c2nn[nH]n2)cc1 | 15.4% |
| CCN(CCCc1ccccc1)CCCc1ccccc1 | 1.49% and 14.3% |
| Cc1c(N(C)CS(=O)(=O)O)c(=O)n(-c2ccccc2)n1C | -6.35% and 7.26% |
| CCOC(=O)n1ccn(C)c1=S | -4.79% and 2.58% |
| CC[N+](CC)(CCNC(=O)C(=O)NCC[N+](CC)(CC)Cc1ccccc1Cl)Cc1ccccc1Cl | -14% |
| CC(C)N=C(N)/N=C(\N)Nc1ccc(Cl)cc1 | -10.3% |
| COc1ccc(OC)c(C(O)CNC(=O)CN)c1 (configuration not stated) | 10.1% |
| CC(=O)Nc1c(I)cc(I)c(C(=O)O)c1I | 5.35% |
| CN1CCC(=C2c3ccccc3Sc3ccccc32)CC1 | 3.5% and 5.85% |
| C[C@@H](CN(C)C)CN1c2ccccc2Sc2ccccc21 | -4.09% |
| CN=C(NC#N)NCCSCc1csc(N=C(N)N)n1 | -6.42% |
| CC(O)(P(=O)(O)O)P(=O)(O)O | -3.25% |
| CC(Cc1cccc(C(F)(F)F)c1)NCCOC(=O)c1ccccc1 (configuration not stated) | -3.51% |
| Cc1cc(=O)n(-c2ccccc2)n1C | -1.15% and 10.6% |
| OC(CCN1CCCCC1)(c1ccccc1)c1ccccc1 | 1.42% and 9.61% |

Same assay, conditions: Drosophila S3 cells, BODIPY lipid droplet/cell ratio, laser cytometry; measured here: lipid channel max response; cells loaded with oleic acid

| SMILES | max response |
| --- | --- |
| Cc1c(C(N)=O)cc([N+](=O)[O-])cc1[N+](=O)[O-] | 29.3% |
| Nc1nc2ncc(CNc3ccc(C(=O)N[C@@H](CCC(=O)O)C(=O)O)cc3)nc2c(=O)[nH]1 | -8.4% and 15.7% |
| CC(C)NC[C@@H](O)COc1cccc2ccccc12 | -1.83% [middle of 4 runs] |
| COc1ccc(CCN2CCC(Nc3nc4ccccc4n3Cc3ccc(F)cc3)CC2)cc1 | -24.1% and 21% |
| CN1CCN(CCCN2c3ccccc3Sc3ccc(S(=O)(=O)N(C)C)cc32)CC1 | -5.35% |
| CC(=O)N(O)CCCCCNC(=O)CCC(=O)N(O)CCCCCNC(=O)CCC(=O)N(O)CCCCCN | -12.1% and 27.1% |
| CN1CCN(C(c2ccccc2)c2ccccc2)CC1 | -3.01% and 29.7% |
| C/C=C(/C(=C/C)c1ccc(O)cc1)c1ccc(O)cc1 | 27.9% |
| C[N+]1(CCCCC[N+]2(C)CCCC2)CCCC1 | -15.5% and 11.1% and -3.95% |
| CCCC(=O)Nc1ccc(OCC(O)CNC(C)C)c(C(C)=O)c1 (configuration not stated) | 24.3% |
| COc1cc(OC)cc(OC)c1 | 3% |
| CCCCOc1ccc(C(=O)CCN2CCCCC2)cc1 | 0.832% |
| O=C1c2ccccc2C(=O)C1c1ccccc1 | -14% and 33.1% |
| CCCCCCCCCCCCCCCCOP(=O)([O-])OCC[N+](C)(C)C | 23.7% |
| Oc1c(I)cc(Cl)c2cccnc12 | -24.9% and -6.72% |
| c1ccc(-c2ccc(C(c3ccccc3)n3ccnc3)cc2)cc1 (configuration not stated) | 27.7% |

| SMILES | max response |
| --- | --- |
| CNCCC=C1c2ccccc2CCc2ccccc21 | -6.43% and 39.3% |
| CCCCC1=NC2(CCCC2)C(=O)N1Cc1ccc(-c2ccccc2-c2nn[nH]n2)cc1 | 9.2% |
| CCN(CCCc1ccccc1)CCCc1ccccc1 | -0.884% and 21.1% |
| Cc1c(N(C)CS(=O)(=O)O)c(=O)n(-c2ccccc2)n1C | -5.13% and 21% |
| CCOC(=O)n1ccn(C)c1=S | -8.09% and 22% |
| CC[N+](CC)(CCNC(=O)C(=O)NCC[N+](CC)(CC)Cc1ccccc1Cl)Cc1ccccc1Cl | -12.6% |
| CC(C)N=C(N)/N=C(\N)Nc1ccc(Cl)cc1 | -11.8% |
| COc1ccc(OC)c(C(O)CNC(=O)CN)c1 (configuration not stated) | 23.2% |
| CC(=O)Nc1c(I)cc(I)c(C(=O)O)c1I | 12.7% |
| CN1CCC(=C2c3ccccc3Sc3ccccc32)CC1 | -0.527% and 23.3% |
| C[C@@H](CN(C)C)CN1c2ccccc2Sc2ccccc21 | -6.89% |
| CN=C(NC#N)NCCSCc1csc(N=C(N)N)n1 | -3.26% |
| CC(O)(P(=O)(O)O)P(=O)(O)O | -0.531% |
| CC(Cc1cccc(C(F)(F)F)c1)NCCOC(=O)c1ccccc1 (configuration not stated) | -2.7% |
| Cc1cc(=O)n(-c2ccccc2)n1C | 1.09% and 14.3% |
| OC(CCN1CCCCC1)(c1ccccc1)c1ccccc1 | -4.61% and 14.1% |
